Format in all cases: functional
Experiment [1] has as its target Solute carrier family 2, facilitated glucose transporter member 1 (Homo sapiens) (UniProt P11166). Nature of the experiment: ST_JUDE_LEISH: Cytotoxicity at 2uM final concentration against transgenic Leishmania Mexicana promastigotes LmGLUT1 that are glucose transport deficient and complemented with the human glucose transporter GLUT1. Activity is measured by DNA content using SYBR green in vitro.

Experiment [2] concerns the target Hexose transporter 1 (Plasmodium falciparum) (UniProt O97467). Nature of the experiment: ST_JUDE_LEISH: Cytotoxicity at 2uM final concentration against transgenic Leishmania Mexicana promastigotes LmPfHT that are glucose transport deficient and complemented with the Plasmodium falciparum hexose transporter. Activity is measured by DNA content using SYBR green in vitro.

In experiment [3] the target is Glucose transporter (Leishmania mexicana) (UniProt O61059). Briefly: ST_JUDE_LEISH: Cytotoxicity at 2uM final concentration against transgenic Leishmania Mexicana promastigotes LmGT2 that are glucose transport deficient and complemented with the L. Mexicana glucose transporter 2. Activity is measured by DNA content using SYBR green in vitro.

Sequence of Solute carrier family 2, facilitated glucose transporter member 1 (Homo sapiens) (P11166 whole entry): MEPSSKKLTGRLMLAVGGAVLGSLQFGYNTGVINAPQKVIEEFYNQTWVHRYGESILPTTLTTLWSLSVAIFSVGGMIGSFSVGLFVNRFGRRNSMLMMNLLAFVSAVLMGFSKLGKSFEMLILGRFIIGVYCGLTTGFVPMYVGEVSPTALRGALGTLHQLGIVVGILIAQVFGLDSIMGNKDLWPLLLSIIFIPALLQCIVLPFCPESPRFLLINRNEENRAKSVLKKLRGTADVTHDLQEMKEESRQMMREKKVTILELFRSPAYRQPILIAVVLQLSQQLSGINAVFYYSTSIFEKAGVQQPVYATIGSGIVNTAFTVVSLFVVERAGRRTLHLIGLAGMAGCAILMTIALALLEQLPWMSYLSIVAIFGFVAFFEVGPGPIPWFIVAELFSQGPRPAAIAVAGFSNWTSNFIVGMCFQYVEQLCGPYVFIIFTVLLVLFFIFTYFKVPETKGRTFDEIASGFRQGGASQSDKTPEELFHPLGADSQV

For the compound `Cc1[nH]c(C)c([N+](=O)[O-])c(=O)c1-c1ccc(Oc2ccccc2)cc1`, the inhibition was -1.81% in experiment [1], 0.5% in experiment [2] and -1.98% in experiment [3].

Regarding `CN(c1ccc(NC(=O)c2cccc(F)c2)cc1)C1CCCN(Cc2cccc(O)c2)C1` (stereo not given), the inhibition in experiment [1] is -0.85%; in experiment [2], -2.67%; in experiment [3], -0.73%.

As to `CCCNS(=O)(=O)c1ccc(NC(=O)C(C)Oc2ccc([N+](=O)[O-])cc2)cc1` (stereo not given), the inhibition in experiment [1] is 0.31%; in experiment [2] it was 0.29%; in experiment [3], -4.88%.

`COc1ccc(CCN(C)CCCOc2ccc(NC(=O)COc3cccc4sc5ccccc5c(=O)c34)cc2)cc1OC`: the inhibition in experiment [1] is -2.54%; in experiment [2] it was -2.87%; in experiment [3], -0.2%.

For `CO/C(=C\C=C\c1cc2cc(Cl)ccc2[nH]1)C(=O)NCCCN1CCN(c2cc(Cl)ccc2OC)CC1`, the inhibition in experiment [1] was 1.52%; in experiment [2], 1.33%; in experiment [3], -1.6%.

In the case of `CC1(C)NC(N)=NC(=N)N1OCCCNC(=O)c1ccc([N+](=O)[O-])cc1`, the inhibition in experiment [1] came to 4.23%; in experiment [2], 3.33%; in experiment [3], 3.92%.

On to `Cc1cccc2nc(-c3ccc(-c4cccc(CN5CCC(N)C5)c4)s3)[nH]c12` (stereo not given), for which the inhibition in experiment [1] is 9.02%; in experiment [2] it was 8.9%; in experiment [3] it was 8.23%.

Take `O=C(NC1CCN(Cc2ccccc2)CC1)c1ccc(-c2nc3cc(Cl)c(F)cc3[nH]2)s1`: the figures for the inhibition in experiment [1], in experiment [2] and in experiment [3] were 3.32%, 3.3% and 4.27%, respectively.

On to `c1cn(-c2ccc(CNc3nccc(Nc4ccc(OCCN5CCOCC5)cc4)n3)cc2)cn1`, for which the figures for the inhibition in experiment [1], in experiment [2] and in experiment [3] were -0.35%, -0.43% and 0.98%, respectively.

Regarding `Cc1nc2nc(N)nc(N)c2c(C)c1Cc1ccc(N)cc1`, the inhibition worked out at 3.4% in experiment [1], 8.1% in experiment [2] and 1.88% in experiment [3].

For `O=C(Nc1ccccc1N1CCOCC1)c1ncoc1-c1ccccc1C(F)(F)F`, the inhibition came to 3.99% in experiment [1], 2.36% in experiment [2] and 2.48% in experiment [3].

Take `Cc1cccc2nc(-c3ccc(-c4ccc(CN5CCN(CC6CCCN(C)C6)CC5)cc4)cc3)[nH]c12` (stereo not given): the inhibition in experiment [1] turned out to be 8.82%; in experiment [2], 10.8%; in experiment [3], 6.25%.

In the case of `COc1cccc(NC(=O)Nc2cc(C)nc3ccccc23)c1`, the inhibition in experiment [1] turned out to be 4.17%; in experiment [2] it was 3.94%; in experiment [3], 2.43%.

As for `CC(=O)Oc1c(Br)c(C)nc(C)c1-c1ccc(Oc2ccc(OC(F)(F)F)cc2)cc1`, the inhibition came out at 1.58% in experiment [1], 0.11% in experiment [2] and 0.37% in experiment [3].

For the compound `Cn1cc(CCNc2ccnc(N3CCC(c4ncc[nH]4)CC3)n2)c2ccccc21`, the results for the inhibition in experiment [1], in experiment [2] and in experiment [3] were -2.77%, -1.57% and -2.28%, respectively.

`O=C(NC1CC1)c1cnc(N2CCN(Cc3c(F)cccc3Cl)CC2)c(Cl)c1`: the inhibition is 12% in experiment [1], 1.02% in experiment [2] and -3.18% in experiment [3].

Consider `CCOC(=O)c1ccc(N2CCN(c3cc(C)ccc3C)CC2)c(NC(=O)Nc2ccc(Cl)c(Cl)c2)c1`, for which the values for the inhibition in experiment [1], in experiment [2] and in experiment [3] were 0.52%, 0.93% and -0.25%, respectively.

As to `Cc1cccc(Cn2c(C(N)=O)nn(-c3ccc([N+](=O)[O-])cc3C#N)c2=S)c1`, the inhibition in experiment [1] is 11.5%; in experiment [2], 11.7%; in experiment [3], 11.7%.

For the compound `CC(=O)Nc1ncc(C(=O)Nc2cccc(-c3cccc(-c4nc5ccccc5[nH]4)c3)c2)s1`, the inhibition in experiment [1] came out at 1.58%; in experiment [2] it was 1.44%; in experiment [3] it was 6.64%.

As to `N=C(N)c1ccc(Nc2nccc(Nc3nc(-c4ccccc4)cs3)n2)cc1`, the inhibition is 0.38% in experiment [1], 0.47% in experiment [2] and -0.9% in experiment [3].

On to `COc1ccc(Cc2c(C)nc3nc(N)nc(N)c3c2C)cc1OC`, for which the inhibition in experiment [1] amounted to 13.6%; in experiment [2], 15%; in experiment [3], 12.1%.

As to `Cc1ccc(C)c(NC(=O)CC2C(=O)N(c3ccccc3)C(=S)N2Cc2ccco2)c1` (stereo not given), the figures for the inhibition in experiment [1], in experiment [2] and in experiment [3] were 4.9%, 5.73% and 5.93%, respectively.

With `Cc1csc(NC(=O)c2cn(-c3ccccc3)nc2-c2cccs2)n1`, the inhibition in experiment [1] was found to be 6.04%; in experiment [2] it was 4.44%; in experiment [3], 0.74%.

Turning to `CC(C)c1sc(N2CCN(C)CC2)nc1C(=O)NCCc1cccc(Cl)c1`, the results for the inhibition in experiment [1], in experiment [2] and in experiment [3] were 6.7%, 3.42% and 3.93%, respectively.

With `COc1ccc2nc(N=C3NC4(c5ccccc5)NC(=Nc5nc6ccc(OC)cc6[nH]5)NC4(c4ccccc4)N3)[nH]c2c1` (stereo not given), the values for the inhibition in experiment [1], in experiment [2] and in experiment [3] were -1.9%, -0.84% and -0.87%, respectively.

As for `O=C(NCC1CCC(C(=O)NCCc2ccc(Cl)c(Cl)c2)CC1)c1ccc(O)c(-c2ccc(Cl)c(Cl)c2)c1` (stereo not given), the inhibition in experiment [1] was -0.17%; in experiment [2], 0.8%; in experiment [3], 1.89%.

With `N=C(N)NN=Cc1c[nH]c2ccc(-c3ccccc3)cc12`, the inhibition was 0.57% in experiment [1], 0.13% in experiment [2] and 1.34% in experiment [3].

In the case of `COc1ccc(S(=O)(=O)Nc2cc(C)cc(Br)c2OC)cc1N1CCN(C(=O)C(Cl)(Cl)Cl)CC1`, the results for the inhibition in experiment [1], in experiment [2] and in experiment [3] were 0.75%, 0.79% and -0.68%, respectively.

With `CN1CCC(C(=O)N(Cc2ccc(-c3ccc(CNCCc4ccc(S(C)(=O)=O)cc4)cn3)cc2)Cc2ccc3c(c2)OCO3)CC1`, the inhibition was determined as 2.03% in experiment [1], 0.87% in experiment [2] and 3.77% in experiment [3].

With `CCCCCCNC(=O)C1Cc2c([nH]c3cc(Cl)ccc23)C2(CCN(CCC)CC2)N1` (stereo not given), the values for the inhibition in experiment [1], in experiment [2] and in experiment [3] were 3.28%, 2.13% and 2.32%, respectively.

In the case of `CCN(CC)CCN(Cc1ccc(-c2ccc(C(F)(F)F)cc2)cc1)C(=O)Cn1c(CCc2ccc(F)cc2)nc(=O)c2sccc21`, the results for the inhibition in experiment [1], in experiment [2] and in experiment [3] were 2.57%, 1.22% and 2.92%, respectively.

In the case of `CC(C)n1cc2c(ccc3nc(N)nc(N)c32)n1`, the values for the inhibition in experiment [1], in experiment [2] and in experiment [3] were 7.23%, 17.1% and 5.96%, respectively.

Turning to `O=C(/C=C/c1ccc(Cl)c(Cl)c1)NCCCCCN1CCC(NC(=O)Nc2ccc([N+](=O)[O-])cc2)CC1`, the inhibition in experiment [1] is -0.34%; in experiment [2], 1.11%; in experiment [3], -0.43%.

Regarding `CCCN(CC1CC1)c1ncc(-c2cccc(CNCCC3CCCN3C)c2)cn1` (stereo not given), the results for the inhibition in experiment [1], in experiment [2] and in experiment [3] were 98.4%, 26.8% and 104%, respectively.

Turning to `NCc1cccc(-c2ccc3ccnc(N)c3c2)c1`, the inhibition in experiment [1] turned out to be 0.01%; in experiment [2] it was 0.05%; in experiment [3] it was 1.2%.

As usually defined, the inhibition is the relative decrease from the control value, in per cent.
